Results reported in PubChem BioAssay.
Values without a mark were called inactive. No rule for the calls is given here.

target: Pantothenate synthetase (Mycobacterium tuberculosis (strain ATCC 25618 / H37Rv)) (UniProt P9WIL5); test: Recombinant Mtb pantothenate synthetase (PanC) inhibitors, coupled enzyme, confirmatory (AID 375); settings: coupled enzyme assay; at 10 µM, hits give high values;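 also: 0% = full reaction with vehicle and 100% = no enzyme background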
Sequence (P9WIL5 whole entry, looked up): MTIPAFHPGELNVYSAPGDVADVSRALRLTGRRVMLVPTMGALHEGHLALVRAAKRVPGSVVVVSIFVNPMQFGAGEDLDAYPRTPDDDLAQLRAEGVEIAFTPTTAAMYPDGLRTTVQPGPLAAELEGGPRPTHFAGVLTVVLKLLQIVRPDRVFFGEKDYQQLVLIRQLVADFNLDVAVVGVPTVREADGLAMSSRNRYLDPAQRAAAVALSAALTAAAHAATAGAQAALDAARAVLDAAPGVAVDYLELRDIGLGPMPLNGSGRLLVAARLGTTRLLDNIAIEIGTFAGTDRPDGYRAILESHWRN

Row | SMILES | inhibition
1 | COC(=O)C1=CN(C(C)C)C=C(C(=O)OC)C1c1cc2c(cc1Br)OCO2 | 0%
2 | O=S(=O)(NCC(c1cccnc1)N1CCN(c2ccccc2)CC1)c1cc(F)ccc1F (centres undefined) | 0%
3 | Cc1ccccc1C(=O)NC1CCN(Cc2nnnn2CCc2ccccc2)CC1 | 14%
4 | Oc1ccccc1-c1cc(C(F)(F)C(F)F)[nH]n1 | 0%
5 | CC1CCc2nn(CC(=O)NCc3ccc4c(c3)OCO4)cc2C1 (centres undefined) | 1%
6 | Cc1cnc(C(=O)Nc2ccc(N3CCOCC3)cc2)cn1 | 4%
7 | COC(=O)CCN(C(=O)c1ccc2c(c1)OCO2)c1ccccn1 | 0%
8 | O=c1cc(-c2ccc(Cl)cc2)[nH][nH]1 | 1%
9 | COc1ccc(-c2noc(COc3ccc4ccccc4c3Br)n2)cc1OC | 6%
10 | Nc1sccc1C(=O)c1ccc(Cl)cc1 | 0%
11 | COc1cccc(Nc2nnc(SCC(=O)N3CC(C)OC(C)C3)s2)c1 (centres undefined) | 2%
12 | CCC(c1nnnn1Cc1ccco1)N(CCc1ccccc1)Cc1cc2cccc(C)c2[nH]c1=O (centres undefined) | 1%
13 | C/C=C/COC(=O)c1[nH]c2c(c1C)C(=O)CC(c1ccc(N(C)C)cc1)C2 (centres undefined) | 1%
14 | Cn1c(NC(=O)c2cccc(Cn3cc(Cl)cn3)c2)nc2ccccc21 | 8%
15 | COc1cccc(-c2csc(N3CCN(CC(=O)Nc4ccc5c(c4)OCO5)CC3)n2)c1 | 0%
16 | COc1cc2c(cc1OC)C(/C(C#N)=N\O)=NC(C)(C)C2 | 2%
17 | COc1ccc(CCNC(=O)CSCc2n[nH]c(=O)[nH]2)cc1OC | 0%
18 | CC(=O)OC[C@H]1O[C@@H](n2ncc(=O)[nH]c2=O)[C@H](OC(C)=O)[C@@H]1OC(C)=O | 0%
19 | CCOC(=O)c1cnn(-c2sc(C(=O)OCC)c(C)c2C(=O)OCC)c1N | 0%
20 | COc1cccc(OCc2nc3ccccc3[nH]2)c1 | 0%

Row | SMILES | inhibition
21 | Nc1nnnn1/N=C/c1ccccn1 | 0%
22 | COc1ccc(NC(=O)CCc2ccccc2)cc1NC(=O)c1ccco1 | 9%
23 | COc1ccc(-c2cc(O)cc(O)c2)cc1 | 0%
24 | CCCOc1ccc(C2C(C(=O)OC)=CN(CCOC)C=C2C(=O)OC)cc1 | 1%
25 | CCC(=O)Nc1ccc(NC(=O)c2cccc(OC)c2)nc1 | 0%
26 | Cc1cccc(-n2ncc3c(NCCCO)ncnc32)c1 | 2%
27 | COc1ccc(CN2C(=O)CN=C2Nc2ccc(C)cc2C)cc1 | 6%
28 | O=C(NCCCN1CCCC1=O)c1ccc2c(=O)n(Cc3ccco3)c(=S)[nH]c2c1 | 0%
29 | O=C(NCc1nnc(SCC(=O)N2CCCCCC2)o1)c1ccco1 | 8%
30 | O=c1[nH]c(NCc2ccccc2)nc2c1CCCC2 | 0%
31 | CCOc1ncccc1C(=O)OCC(=O)Nc1ncc(C(F)(F)F)cc1Cl | 1%
32 | COC(=O)c1sccc1NC(=O)c1ccco1 | 1%
33 | Cc1ccc(C)c(NC(=O)C2CCC(C)(C(=O)O)C2(C)C)c1 (centres undefined) | 0%
34 | CC1=C(C(=O)OCC(C)C)C(c2cc3c(cc2Br)OCO3)NC(=O)N1C (centres undefined) | 0%
35 | CC(C)(C)SCCNC(=O)CSc1ccccc1 | 7%
36 | Cc1c(NC(=O)C(C)OC(=O)COc2cccc3c2OC(C)(C)C3)c(=O)n(-c2ccccc2)n1C (centres undefined) | 5%
37 | CCOC(=O)N1CCC(NC(=O)CCN2C(=O)COc3ccccc32)CC1 | 0%
38 | COc1ccc(N2CCN(c3oc(COc4ccccc4Cl)nc3C#N)CC2)cc1 | 0%
39 | CCN(CC)S(=O)(=O)c1ccc(C(=O)N2CCN=C2SCc2cccnc2)cc1 | 0%
